# Data as given in PubChem BioAssay.
# The source made the active and inactive calls.
# Key:
# [1] = tested on: PRMT1 (protein arginine N-methyltransferase 1); assay: PRMT1 binders on small-molecule microarrays, primary screen, biochemical, small-molecule microarray, 635 nm fluorescence (AID 1088); conditions: small-molecule microarray binding, higher = more signal;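 also: binding of Prmt1 protein to compounds spotted on small-molecule microarray slides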
# [2] = yeast growth modulation, basal conditions, primary screen, YJM789 clinical isolate, OD600, 24 h (AID 1089);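 also: growth of clinical yeast isolate S. cerevisiae YJM 789 seeded 1000 cells per well; test concentration not given here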; conditions: S. cerevisiae YJM789 growth, higher = more signal, called active from +8 up or from −8 down
# [3] = fission yeast growth modulation, primary screen, strain 972, OD600, 24 h, no modulator (AID 1090);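 also: basal condition with compound alone and no growth modifier present; test concentration not given here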; conditions: S. pombe 972 growth, higher = more signal, called active from +8 up or from −8 down
# [4] = S. cerevisiae growth modulation with rapamycin, primary screen, strain BY4716, OD600, 96 h (AID 1091); conditions: higher = more signal, called active from +8 up or from −8 down; also: test concentration not given here
# [5] = target: Torsin-1A-interacting protein 2 (Homo sapiens) (UniProt Q8NFQ8); assay: LULL1 binders on small-molecule microarray, primary screen, cell lysate, human LULL1 lysate, 635/667 nm fluorescence (AID 1092); conditions: hLULL1 lysate binding, 635 nm fluorescence, higher = more signal;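 also: probe is lysate of COS7 cells overexpressing human LULL1; score merges per-feature 667 nm fluorescence with signal-to-noise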
# [6] = E. coli growth modulation, two-sided OD650, primary screen, E. coli filamentation project, strain DRC41, 24 h (AID 1093); conditions: OD650, 24 h, higher = more signal, called active from +8 up or from −8 down;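 also: MC1000 strain lacking acrAB efflux and sulA so SOS filamentation is blocked; test concentration not given here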
# [7] = small-molecule microarray binders of probe aLefty2, primary screen, biochemical, biotinylated probe, 635/667 nm fluorescence (AID 1094); conditions: higher = more signal;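 also: score merges spot fluorescence near 667 nm with spot signal-to-noise ratio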
# [8] = tested on: Noggin (protein binding on small-molecule microarray); assay: Noggin binders on small-molecule microarray, primary screen, biochemical, 635/667 nm fluorescence (AID 1095); conditions: 635 nm fluorescence, higher = more signal;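 also: score merges 667 nm feature fluorescence with signal to noise over triplicate slides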
# [9] = target: Neurogenic locus notch homolog protein 3 (Homo sapiens) (UniProt Q9UM47); assay: NOTCH3 binders on small-molecule microarray, primary screen, biochemical, 635/667 nm fluorescence (AID 1096); conditions: NOTCH3 binding, 635 nm fluorescence, higher = more signal
# [10] = small-molecule microarray binders of probe aEGFR, primary screen, biochemical, biotinylated probe, 635/667 nm fluorescence (AID 1097); conditions: higher = more signal;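 also: probe is a biotinylated anti-EGFR antibody binding compounds printed on slides; score combines fluorescence near 667 nm and signal to noise of each spot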
# [11] = tested on: Plasmodium falciparum Sir2 (PF13_0152, Sir2A); assay: pfSir2 binders on small-molecule microarrays, primary screen, biochemical, small-molecule microarray, 635 nm fluorescence (AID 1098); conditions: small-molecule microarray binding, fluorescence 635 nm; higher = more signal;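 also: score merges spot fluorescence intensity with its signal-to-noise ratio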
# [12] = small-molecule microarray binders of probe aDKK1, primary screen, biochemical, biotinylated probe, 635/667 nm fluorescence (AID 1099); conditions: higher = more signal;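 also: score merges 667nm spot fluorescence with signal to noise across triplicate slides; reference of the scale not given here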
# [13] = small-molecule microarray binders of probe aCHRDL2, primary screen, biochemical, biotinylated probe, 635/667 nm fluorescence (AID 1100); conditions: higher = more signal
# [14] = splicing luciferase reporter signal modulators, primary screen, spliceosome inhibition project, cell-based, HEK293, splice +/- reporter (AID 1101); conditions: luminescence, 24 h, higher = more signal, called active from +8 up or from −8 down;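 also: HEK293 cells carrying a splicing-competent luciferase reporter gene; test concentration not given here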
# [15] = target: Fibroblast growth factor 10 (Homo sapiens) (UniProt O15520); assay: FGF10 binders on small-molecule microarrays, primary screen, biochemical, small-molecule microarray, 635 nm fluorescence (AID 1102); conditions: FGF10 binding, fluorescence 635 nm, higher = more signal
# [16] = tested on: glycogen synthase kinase-3 (GSK3A per assay name; protocol says GSK3B); assay: GSK3 binders on small-molecule microarrays, primary screen, biochemical, small-molecule microarray, 635 nm fluorescence, GSK3A (AID 1103); conditions: small-molecule microarray binding, fluorescence 635 nm; higher = more signal; also: the record names both GSK3A and GSK3B
# [17] = target: Epidermal growth factor receptor (Homo sapiens) (UniProt P00533); assay: EGFR binders on small-molecule microarrays, primary screen, biochemical, small-molecule microarray, 635 nm fluorescence (AID 1104); conditions: EGFR binding, higher = more signal;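 also: score merges 667 nm emission intensity with spot signal to noise over triplicate slides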
# [18] = target: Follistatin-related protein 3 (Homo sapiens) (UniProt O95633); assay: FSTL3 binders on small-molecule microarrays, primary screen, biochemical, small-molecule microarray, 635 nm fluorescence (AID 1105); conditions: FSTL3 binding, higher = more signal;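 also: score merges emission near 667 nm and signal to noise per printed spot across three slides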
# [19] = target: Dickkopf-related protein 1 (Homo sapiens) (UniProt O94907); assay: DKK1 binders on small-molecule microarrays, primary screen, biochemical, small-molecule microarray, 635 nm fluorescence scan (AID 1106); conditions: DKK1 binding, higher = more signal;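 also: score merges emission near 667 nm with signal to noise over three replicate slides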
# [20] = tested on: Inhibin beta A chain (activin A); assay: INHBA (activin A) binders on microarrays, primary screen, biochemical, small-molecule microarray, 635 nm fluorescence scan (AID 1107); conditions: small-molecule microarray binding, higher = more signal;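 also: mouse activin A protein probed at 4.33 µg/mL on printed slides; score merges bound-protein fluorescence near 667 nm with spot signal-to-noise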
# Dickkopf-related protein 1 (Homo sapiens), sequence (O94907 whole entry, looked up): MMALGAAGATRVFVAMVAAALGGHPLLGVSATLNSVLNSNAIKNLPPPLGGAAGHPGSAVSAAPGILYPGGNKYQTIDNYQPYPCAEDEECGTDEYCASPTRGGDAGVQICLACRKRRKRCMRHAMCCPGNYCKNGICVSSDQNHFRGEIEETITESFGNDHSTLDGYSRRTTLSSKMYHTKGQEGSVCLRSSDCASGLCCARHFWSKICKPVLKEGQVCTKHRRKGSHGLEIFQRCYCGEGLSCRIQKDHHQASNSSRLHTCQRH
# Torsin-1A-interacting protein 2 (Homo sapiens), sequence (Q8NFQ8 whole entry, looked up): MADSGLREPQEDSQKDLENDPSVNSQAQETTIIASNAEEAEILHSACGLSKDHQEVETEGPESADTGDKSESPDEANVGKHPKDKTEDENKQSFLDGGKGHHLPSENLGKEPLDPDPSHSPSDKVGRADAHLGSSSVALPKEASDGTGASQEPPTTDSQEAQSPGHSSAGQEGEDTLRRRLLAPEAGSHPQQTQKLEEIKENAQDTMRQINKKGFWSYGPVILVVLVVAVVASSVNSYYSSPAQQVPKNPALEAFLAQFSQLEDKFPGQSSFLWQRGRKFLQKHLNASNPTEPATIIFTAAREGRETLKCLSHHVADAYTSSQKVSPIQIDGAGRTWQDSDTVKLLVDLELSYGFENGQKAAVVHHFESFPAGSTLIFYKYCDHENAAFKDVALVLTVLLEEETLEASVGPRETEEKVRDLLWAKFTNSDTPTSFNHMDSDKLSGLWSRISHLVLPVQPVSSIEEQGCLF
# Epidermal growth factor receptor (Homo sapiens), sequence (P00533 whole entry, looked up): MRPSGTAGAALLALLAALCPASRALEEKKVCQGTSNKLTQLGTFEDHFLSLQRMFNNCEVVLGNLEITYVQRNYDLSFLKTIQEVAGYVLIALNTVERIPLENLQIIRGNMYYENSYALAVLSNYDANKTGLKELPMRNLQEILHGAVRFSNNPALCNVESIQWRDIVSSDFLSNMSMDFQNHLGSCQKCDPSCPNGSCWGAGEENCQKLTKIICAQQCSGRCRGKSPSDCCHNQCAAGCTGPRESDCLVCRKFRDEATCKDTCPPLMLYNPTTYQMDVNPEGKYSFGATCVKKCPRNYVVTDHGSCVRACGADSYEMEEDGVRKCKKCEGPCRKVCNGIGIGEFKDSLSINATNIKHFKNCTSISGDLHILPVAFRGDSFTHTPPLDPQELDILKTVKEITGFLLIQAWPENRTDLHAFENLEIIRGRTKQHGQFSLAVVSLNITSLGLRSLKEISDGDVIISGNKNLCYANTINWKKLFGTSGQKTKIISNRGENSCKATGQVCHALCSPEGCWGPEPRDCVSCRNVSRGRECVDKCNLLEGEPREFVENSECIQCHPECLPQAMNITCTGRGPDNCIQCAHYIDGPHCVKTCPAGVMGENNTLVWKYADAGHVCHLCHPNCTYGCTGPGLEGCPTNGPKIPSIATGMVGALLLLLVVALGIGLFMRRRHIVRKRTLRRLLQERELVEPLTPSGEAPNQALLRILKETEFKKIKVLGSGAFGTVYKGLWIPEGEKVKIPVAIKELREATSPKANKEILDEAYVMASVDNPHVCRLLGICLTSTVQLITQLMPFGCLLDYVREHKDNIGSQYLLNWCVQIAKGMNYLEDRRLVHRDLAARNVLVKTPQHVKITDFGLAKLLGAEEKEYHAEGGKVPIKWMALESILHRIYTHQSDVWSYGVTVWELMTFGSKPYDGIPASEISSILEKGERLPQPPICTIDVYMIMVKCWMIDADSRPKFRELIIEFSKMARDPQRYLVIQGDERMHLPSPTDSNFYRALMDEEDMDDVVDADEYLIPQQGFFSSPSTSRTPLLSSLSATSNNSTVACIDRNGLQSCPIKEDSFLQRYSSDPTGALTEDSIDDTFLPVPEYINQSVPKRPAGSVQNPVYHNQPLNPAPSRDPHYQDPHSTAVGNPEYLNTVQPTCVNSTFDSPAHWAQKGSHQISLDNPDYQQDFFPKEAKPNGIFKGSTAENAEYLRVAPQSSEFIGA
# Fibroblast growth factor 10 (Homo sapiens), sequence (O15520 whole entry, looked up): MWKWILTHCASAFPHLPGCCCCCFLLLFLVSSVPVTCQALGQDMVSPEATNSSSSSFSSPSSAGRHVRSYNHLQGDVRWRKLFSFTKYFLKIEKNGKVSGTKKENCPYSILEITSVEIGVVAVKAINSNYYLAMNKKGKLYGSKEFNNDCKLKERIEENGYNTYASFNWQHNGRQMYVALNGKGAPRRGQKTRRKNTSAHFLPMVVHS
# Neurogenic locus notch homolog protein 3 (Homo sapiens), sequence (Q9UM47 whole entry, looked up): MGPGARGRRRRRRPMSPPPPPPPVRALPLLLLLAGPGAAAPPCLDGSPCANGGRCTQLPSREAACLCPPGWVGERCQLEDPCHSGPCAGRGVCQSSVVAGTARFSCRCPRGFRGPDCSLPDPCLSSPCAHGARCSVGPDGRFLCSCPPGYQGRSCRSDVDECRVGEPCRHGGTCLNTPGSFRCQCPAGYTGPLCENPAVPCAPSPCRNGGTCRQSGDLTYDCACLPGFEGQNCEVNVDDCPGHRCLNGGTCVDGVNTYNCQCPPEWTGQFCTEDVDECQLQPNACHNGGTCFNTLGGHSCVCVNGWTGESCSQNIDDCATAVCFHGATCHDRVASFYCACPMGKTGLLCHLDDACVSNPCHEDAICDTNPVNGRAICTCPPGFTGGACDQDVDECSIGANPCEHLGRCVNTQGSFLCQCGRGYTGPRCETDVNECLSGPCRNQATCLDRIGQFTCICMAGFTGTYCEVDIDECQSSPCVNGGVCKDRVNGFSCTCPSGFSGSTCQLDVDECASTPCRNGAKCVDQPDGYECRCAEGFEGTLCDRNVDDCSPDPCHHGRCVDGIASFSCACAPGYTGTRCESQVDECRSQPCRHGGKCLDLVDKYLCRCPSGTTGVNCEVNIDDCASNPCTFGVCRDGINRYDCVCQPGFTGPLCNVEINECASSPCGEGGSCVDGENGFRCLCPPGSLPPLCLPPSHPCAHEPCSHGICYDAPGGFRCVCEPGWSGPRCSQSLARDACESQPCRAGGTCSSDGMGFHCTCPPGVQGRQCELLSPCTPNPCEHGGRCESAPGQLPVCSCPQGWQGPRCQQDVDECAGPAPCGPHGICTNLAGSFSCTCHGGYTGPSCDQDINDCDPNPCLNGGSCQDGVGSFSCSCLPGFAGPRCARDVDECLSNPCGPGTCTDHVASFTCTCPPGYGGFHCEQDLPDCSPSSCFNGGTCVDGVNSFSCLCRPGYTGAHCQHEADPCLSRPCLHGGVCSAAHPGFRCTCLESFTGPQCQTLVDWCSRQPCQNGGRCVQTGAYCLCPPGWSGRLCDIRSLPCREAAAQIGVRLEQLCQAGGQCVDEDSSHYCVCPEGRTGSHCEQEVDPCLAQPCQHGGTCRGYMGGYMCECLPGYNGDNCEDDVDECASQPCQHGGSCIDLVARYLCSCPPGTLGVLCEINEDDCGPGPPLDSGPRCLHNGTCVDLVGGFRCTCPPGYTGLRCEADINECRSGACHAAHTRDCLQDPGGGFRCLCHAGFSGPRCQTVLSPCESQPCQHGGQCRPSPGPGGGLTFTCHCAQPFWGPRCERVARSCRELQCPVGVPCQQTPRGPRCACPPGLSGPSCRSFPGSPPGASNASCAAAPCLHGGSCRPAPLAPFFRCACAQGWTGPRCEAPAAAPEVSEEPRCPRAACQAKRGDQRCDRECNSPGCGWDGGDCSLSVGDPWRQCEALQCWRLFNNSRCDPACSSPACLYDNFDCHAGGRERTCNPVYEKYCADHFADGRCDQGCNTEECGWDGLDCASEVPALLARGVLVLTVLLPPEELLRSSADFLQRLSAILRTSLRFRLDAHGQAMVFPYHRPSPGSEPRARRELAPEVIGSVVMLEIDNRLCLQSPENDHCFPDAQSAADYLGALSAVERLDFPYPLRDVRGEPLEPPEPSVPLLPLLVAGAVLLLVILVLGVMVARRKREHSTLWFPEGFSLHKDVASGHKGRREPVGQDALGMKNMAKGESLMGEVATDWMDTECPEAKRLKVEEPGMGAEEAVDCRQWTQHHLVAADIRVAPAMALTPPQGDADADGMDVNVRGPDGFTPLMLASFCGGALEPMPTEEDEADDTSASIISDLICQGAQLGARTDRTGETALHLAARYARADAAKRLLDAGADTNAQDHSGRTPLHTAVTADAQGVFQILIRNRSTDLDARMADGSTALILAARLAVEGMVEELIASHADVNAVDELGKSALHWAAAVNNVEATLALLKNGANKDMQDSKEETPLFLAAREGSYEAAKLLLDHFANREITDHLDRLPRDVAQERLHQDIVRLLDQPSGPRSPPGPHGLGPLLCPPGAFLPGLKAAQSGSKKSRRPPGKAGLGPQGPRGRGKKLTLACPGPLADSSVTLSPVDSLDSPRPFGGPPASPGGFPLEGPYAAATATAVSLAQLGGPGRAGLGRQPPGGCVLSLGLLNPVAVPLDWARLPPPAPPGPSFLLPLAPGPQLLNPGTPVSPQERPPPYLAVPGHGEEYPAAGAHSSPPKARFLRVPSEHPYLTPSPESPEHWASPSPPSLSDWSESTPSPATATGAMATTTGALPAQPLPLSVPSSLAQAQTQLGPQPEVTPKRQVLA
# Follistatin-related protein 3 (Homo sapiens), sequence (O95633 whole entry, looked up): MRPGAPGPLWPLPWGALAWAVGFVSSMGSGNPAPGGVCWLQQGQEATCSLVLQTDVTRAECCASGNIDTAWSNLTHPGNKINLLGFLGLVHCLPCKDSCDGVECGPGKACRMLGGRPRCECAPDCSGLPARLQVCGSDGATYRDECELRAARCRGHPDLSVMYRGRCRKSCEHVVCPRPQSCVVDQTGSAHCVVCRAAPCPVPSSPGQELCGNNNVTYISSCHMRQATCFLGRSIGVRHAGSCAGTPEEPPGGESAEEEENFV
Compound,composite z-score [1],z-score [2],z-score [3],z-score [4],composite z-score [5],z-score [6],composite z-score [7],composite z-score [8],composite z-score [9],composite z-score [10],composite z-score [11],composite z-score [12],composite z-score [13],z-score [14],composite z-score [15],composite z-score [16],composite z-score [17],composite z-score [18],composite z-score [19],composite z-score [20]
O=C/C=C/c1ccccc1Cl,-0.284,1.68 (inactive),-11 (active),-0.6 (inactive),0.54,0.0791 (inactive),-0.0336,-0.479,-0.709,-0.18,1.67,0.265,0.405,0.0402 (inactive),0.0974,-0.71,-0.336,-0.62,-0.485,0.325
CCCNC(=O)[C@@H]1c2ccccc2C(=O)N(Cc2cc(F)cc(C(F)(F)F)c2)[C@H]1c1ccc(CO)cc1,1.54,-1.15 (inactive),-2.49 (inactive),-1.36 (inactive),2.83,1.97 (inactive),0.0465,1.66,1.05,0.289,1.54,0.792,0.853,-1.26 (inactive),0.926,1.29,0.497,1.35,0.677,1.05
COc1cccc([C@@H]2[C@@H](C)CC[C@H]3C(=O)N(C)[C@@H](C(C)C)C(=O)N23)c1,-0.652,-0.0534 (inactive),-0.719 (inactive),0.369 (inactive),0.21,0.652 (inactive),-0.0113,0.375,0.374,-0.111,0.516,-0.22,-0.532,0.223 (inactive),0.266,0.649,0.418,0.472,0.782,0.428
CCCCCCc1nc(C2CC2)c(C)c2c1[Si](C(C)C)(C(C)C)OC2,-1.09,-2.2 (inactive),-3.58 (inactive),-1.75 (inactive),-0.492,1.69 (inactive),-0.0591,0.168,-1.26,-0.202,-0.192,-0.124,0.109,-3.06 (inactive),-0.391,-0.562,0.138,-0.127,0.438,1.54
CN1C(=O)C2C=CC(C(O)c3ccc(N(C)C)cc3)N(Nc3ccc([N+](=O)[O-])cc3[N+](=O)[O-])C2C1=O (stereo not given),1.1,0.0069 (inactive),-0.0787 (inactive),-0.183 (inactive),2.77,-0.465 (inactive),0.452,0.0496,1.1,0.335,1.27,1.17,0.33,1.16 (inactive),0.887,1.2,0.737,1.2,0.137,1.49
C=C[C@H](OC)[C@@H](OC(=O)Nc1ccc(SC)cc1)c1ccc(OC)c(O)c1,0.0672,-0.55 (inactive),-0.965 (inactive),-0.44 (inactive),-0.023,2.04 (inactive),-0.0986,-0.878,-0.321,-0.338,0.0729,-0.276,0.241,-1.84 (inactive),-0.337,-0.392,-0.915,-1.4,-0.559,-0.778
C[C@]1(C(=O)NCc2ccccc2)c2ccccc2C(=O)N(Cc2cc(C(F)(F)F)cc(C(F)(F)F)c2)[C@H]1c1ccc(CO)cc1,1.58,-2 (inactive),-3.22 (inactive),-2.11 (inactive),1.51,2.13 (inactive),0.339,0.583,0.655,0.18,0.643,0.698,0.778,-1.73 (inactive),0.894,1.18,0.123,0.439,0.419,0.856
CO[C@H]1COC(=O)CC=C[C@H](C)[C@@H](OC)COC(=O)[C@H](Cc2ccccc2)NC(=O)CC=C[C@@H]1C,0.942,0.37 (inactive),-0.623 (inactive),0.725 (inactive),-1.22,-0.145 (inactive),-0.298,1.68,0.0612,-0.172,1.49,-1.1,-1.86,-1.34 (inactive),-0.0885,0.344,0.514,1.22,1.96,1.72
C=C(/C(=C/C[C@@H](OC(=O)c1ccncc1)c1ccc(CO)o1)c1cnc2ccccc2c1)C(C)C,1.54,-0.0873 (inactive),-2.27 (inactive),-0.147 (inactive),1.1,1.23 (inactive),-0.0569,1.08,1.09,0.0009,0.885,0.138,-0.157,0.168 (inactive),1.06,1.29,0.623,1.43,0.574,1.58
CC(C)(C)OC(=O)CC[C@]1(C(=O)NCCN2CCOCC2)N=C(c2ccc(OCCCO)cc2)O[C@H]1c1ccccc1CN=[N+]=[N-],0.82,-1.29 (inactive),-0.981 (inactive),-1.35 (inactive),3.06,1.71 (inactive),-0.0384,-0.541,0.343,0.0074,0.639,0.626,0.777,-1.59 (inactive),-0.0042,0.813,-0.243,-0.49,-0.663,0.82
